Experimental data published in PMC5540273 (PLoS ONE, 2017).

System: CSNK1G1
Conditions: concentration: 1 μM, replicates: in singlicate; n = 1
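Note: KINOMEscan kinase panel screen.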

Row | Compound | %Inh [%]
1 | O=C(Nc1ccccc1)Nc1ccc(Oc2ccc3nccn3n2)cc1 | 0
2 | CN1c2ccc(-c3ccc(C(=O)NCCO)cc3)cc2-c2[nH]ncc2S1(=O)=O | 0
3 | CSc1ccc(NC2=C(c3ccccc3Cl)C(=O)NC2=O)cc1 [SB-342411] | 16
4 | CS(=O)(=O)CCNCc1nc(-c2ccc3ncnc(Nc4ccc(OCc5cccc(F)c5)c(Cl)c4)c3c2)cs1.Cl [GW583340] | 17
5 | Cl.c1ccc(Cn2ccc3cc(Nc4ncnc5ccccc45)ccc32)cc1 [GW275568] | 15
6 | Nc1nccc2scc(-c3ccc4c(c3)CCN4C(=O)Cc3cc(F)ccc3F)c12 [GSK2587663] | 0
7 | Fc1cccc(COc2ccc(Nc3ncnc4sc(-c5ccc[nH]5)cc34)cc2Cl)c1 [GW707818] | 0
8 | Clc1ccc(-c2cc(-c3c[nH]nc3-c3ccccn3)ccn2)cc1 [GW681251] | 0
9 | Cc1cc(N2CCC(NS(=O)(=O)c3ccc(F)cc3)CC2)nc(Nc2cccc(C#N)c2)n1.O=C(O)C(F)(F)F [GSK1653537] | 27
10 | Cl.c1ccc(Cn2ncc3cc(Nc4ncnc5ccccc45)ccc32)cc1 [GW273749] | 12
11 | O=c1cc(N2CCOCC2)nc2n(Cc3cccc(Cl)c3)ccn12 [GSK2296823] | 10
12 | COc1ccc(NC(=O)c2ccc(-c3cc(-c4nnc(C)o4)ccc3C)cc2)cc1 [GW595885] | 0
13 | Cc1ccc(NC(=O)c2cccc(C#N)c2)cc1-c1ccc(C(=O)Nc2ccncc2)cc1 [GSK1398463] | 23
14 | FC(F)(F)c1ccc(-c2nn3ncccc3c2-c2ccnc(Nc3cccc(C(F)(F)F)c3)n2)cc1 [GW828205] | 2
15 | CCn1c(-c2ccncc2)nc2cnccc21 [SB-735216] | 6
16 | CC(C)(C)OC(=O)NC1CCCN(c2cc(-c3ccc4c(N)n[nH]c4c3)nc(N)n2)C1 (centres unmarked) [GSK2286096] | 24
17 | CNc1nccc(-c2c(-c3ccc(F)cc3)ncn2C2CCN(C)CC2)n1 [SB-222903] | 0
18 | CS(=O)(=O)CCNCc1ccc(-c2ccc3ncnc(Nc4ccc(OCc5ccccc5)c(Cl)c4)c3c2)o1.Cl [GW574783] | 0
19 | COc1cc2c(Nc3cccc(NC(=O)c4ccccc4)c3)ncnc2cc1OCCCN1CCOCC1 [GSK223810] | 13
20 | COc1ccc(NC(=O)Nc2ccc(C)c(-c3ccc(C(=O)Nc4ccncc4)cc3)c2)cc1 [GSK1398475] | 6
21 | Oc1ccc2ncnc(Nc3ccc(OCc4ccccc4)cc3)c2c1 [GI262866] | 0
22 | Fc1ccc(-c2ncn(CCCNCc3ccccc3)c2-c2ccncc2)cc1 | 5
23 | FC(F)(F)c1ccc(-c2cc(-c3c[nH]nc3-c3ccccn3)ccn2)cc1 [GW599550] | 10
